# Test results taken from PubChem BioAssay (NCATS).
# Records with an inconclusive call do not appear. Where a call stands in place of a potency, no number is given. A number with no mark means an inactive call. Activity calls are given as the source filed them. Calls come from the whole dose curve; as a rule, active = well fitted cell-killing curve with a large enough effect; inconclusive = small, poorly fitted or top-dose-only effect, or effect the other way; inactive = flat fitted curve, though single readings scatter.
# Experiments:
# Assay in all cases: Primary qHTS to identify gynecologic anti-cancer compounds using libraries of approved drugs and bioactive compounds (AID 1345084); note: nearly all actives have a fitted effect of over 55% in size
# Settings in all cases: Gynecologic cancer cell panel viability, ATPlite luminescence, 48 h; series mostly up to 57.5 µM
# [1] = test system: SKOV3
# Procedure, shortened: (§1)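 ATP-based viability (ATPlite), 1,000 cells/well, 16 h pre-incubation, 48 h compound at 37 C, 5% CO2, 15 min RT before read.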
# [2] = test system: Tov-21-G
# Procedure, shortened: as §1
# [3] = test system: Tov112D
# Procedure, shortened: as §1
structure (smiles),measurement,setting,value
COC(=O)C1=COC(OC2OC(CO)C(O)C(O)C2O)C2C(C)C(OC(C)=O)C(OC(=O)c3ccccc3)C12 (configuration not stated),Potency,[1],inactive
same,Potency,[2],inactive
same,Potency,[3],inactive
Cc1cc(CO)c(O)c(C(=O)CC2CC(=O)NC(=O)C2)c1,Potency,[1],inactive
same,Potency,[2],inactive
same,Potency,[3],inactive
CC1OC(O[C@@H]2[C@@H](O)[C@H](OC(=O)[C@]34CCC(C)(C)C[C@H]3C3=CCC5[C@@]6(C)CC[C@H](O[C@@H]7O[C@H](C(=O)O)[C@@H](O)[C@H](O[C@@H]8OC[C@@H](O)[C@H](O)[C@H]8O)[C@H]7O[C@@H]7O[C@H](CO)[C@H](O)[C@H](O)[C@H]7O)[C@@](C)(C=O)C6CC[C@@]5(C)[C@]3(C)C[C@H]4O)O[C@H](C)[C@@H]2OC2OC(C)C(OC3OCC(O)C(O)C3O)C(O)C2O)C(O)C(O)C1O (some centres not stated),"activity change, negative = cytotoxicity",[1],-2.08% [at 6.55 µM]
same,"activity change, negative = cytotoxicity",[2],5.64% [at 6.55 µM]
same,"activity change, negative = cytotoxicity",[3],10.7% [at 6.55 µM]
C[C@@H]1O[C@@H](O[C@H]2[C@H](OC(=O)[C@]34CCC(C)(C)C[C@H]3C3=CCC5[C@@]6(C)CC[C@H](O[C@@H]7O[C@H](CO[C@@H]8OC[C@H](O)[C@H](O)[C@H]8O)[C@@H](O)[C@H](O)[C@H]7O)C(C)(C)C6CC[C@@]5(C)[C@]3(C)C[C@H]4O)OC[C@@H](O)[C@@H]2O)[C@H](O)[C@H](O[C@@H]2OC[C@](O)(CO)[C@H]2O)[C@H]1O[C@@H]1OC[C@H](O)[C@H](O[C@@H]2OC[C@@H](O)[C@H](O)[C@H]2O)[C@H]1O (some centres not stated),"activity change, negative = cytotoxicity",[1],6.12% [at 6.55 µM]
same,"activity change, negative = cytotoxicity",[2],4.71% [at 6.55 µM]
same,"activity change, negative = cytotoxicity",[3],0.0459% [at 6.55 µM]
CC(C)c1c(NC(=O)Nc2ccc(Cl)cc2)c(=O)n(-c2ccccc2)n1C,Potency,[1],inactive
same,Potency,[2],inactive
same,Potency,[3],inactive
CCOc1ccc(-c2nn3ncccc3c2-c2ccc(S(C)(=O)=O)cc2)cc1,Potency,[1],inactive
same,Potency,[2],inactive
same,Potency,[3],inactive
COC(=O)[C@]1(C)CCC[C@@]2(C)C(=O)CC[C@H]3C(=O)C=C(CC[C@@H]21)C3O (some centres not stated),Potency,[1],inactive
same,Potency,[2],inactive
same,Potency,[3],inactive
FC(F)(F)Oc1ccc(-c2ccc3nnc(C(F)(F)F)n3c2)cc1,Potency,[1],inactive
same,Potency,[2],inactive
same,Potency,[3],inactive
CC(C)(O)/C=C/C(=O)[C@](C)(O)[C@H]1[C@H](O)C[C@@]2(C)[C@@H]3CC=C4[C@@H](C=C(O[C@@H]5O[C@H](CO)[C@@H](O)[C@H](O)[C@H]5O)C(=O)C4(C)C)[C@]3(C)C(=O)C[C@]12C,Potency,[1],inactive
same,Potency,[2],inactive
same,Potency,[3],inactive
O=C(OCC(O)CO[C@@H]1O[C@H](C(=O)O)[C@@H](O)[C@H](O)[C@H]1O)c1ccccc1 (some centres not stated),Potency,[1],inactive
same,Potency,[2],inactive
same,Potency,[3],inactive
Cc1ccccc1N1CCN(S(=O)(=O)C[C@]23CC[C@H](C[C@@H]2NC(=O)[C@@H](N)CCS(C)(=O)=O)C3(C)C)CC1,Potency,[1],inactive
same,Potency,[2],inactive
same,Potency,[3],inactive
CC1(C)O[C@H]2CC(=O)OC[C@@]23C1=C(O)C(=O)[C@]1(C)C3CC[C@@]2(C)[C@H](c3ccoc3)OC(=O)[C@H]3O[C@]321 (some centres not stated),Potency,[1],inactive
same,Potency,[2],inactive
same,Potency,[3],inactive
C[C@@H](NC(=O)c1cc(C(=O)N[C@@H](Cc2ccccc2)[C@H](O)CNC2CC2)cc(N(C)S(C)(=O)=O)c1)c1ccccc1,Potency,[1],inactive
same,Potency,[2],inactive
same,Potency,[3],inactive
CC(C)c1ccc2c(c1)C(=O)CC1C(C)(C(=O)O)CCCC21C (configuration not stated),Potency,[1],inactive
same,Potency,[2],inactive
same,Potency,[3],inactive
COC(=O)c1[nH]c(=O)c2ccccc2c1-c1ccc[nH]1,Potency,[2],inactive
CC(=O)O[C@@H]1[C@@H](O)[C@H](C)O[C@@H](O[C@H]2[C@@H]3C=CO[C@@H](O[C@@H]4O[C@H](CO)[C@@H](O)[C@H](O)[C@H]4OC(C)=O)[C@@H]3[C@@]3(CO)O[C@@H]23)[C@@H]1OC(=O)/C=C/c1ccc(O)cc1,Potency,[1],inactive
same,Potency,[2],inactive
same,Potency,[3],inactive
CC(C)=CCc1cc(O[C@@H]2O[C@H](CO[C@@H]3OC[C@](O)(CO)[C@H]3O)[C@@H](O)[C@H](O)[C@H]2O)ccc1O,Potency,[1],inactive
same,Potency,[2],inactive
same,Potency,[3],inactive
C/C=C(/C)C(=O)O[C@H]1C[C@]2(C)O[C@@H]2[C@@H](OC(C)=O)[C@@]2(C)CC[C@@](O)(C(C)C)[C@H]12,Potency,[1],inactive
same,Potency,[2],inactive
same,Potency,[3],inactive
COC(=O)CCC1(C)C(C(C)(C)O)C(O)CC2(C)Oc3c(C)c4c(c(OC)c3CC21)C(=O)OC4 (configuration not stated),Potency,[1],inactive
same,Potency,[3],inactive
CC(=O)c1[nH]cc(CCC(=O)O)c1CC(=O)O,Potency,[1],inactive
same,Potency,[2],inactive
same,Potency,[3],inactive
